Test results taken from PubChem BioAssay (NCATS).
Inconclusive results are not listed. Calls of active or inactive are those of the source. Calls come from the whole dose curve; as a rule, active = well fitted inhibition curve with a large enough effect; inconclusive = small, poorly fitted or top-dose-only effect; inactive = flat fitted curve, though single readings scatter.

What was measured:
[1] = Drug repurposing screens with cells derived from glioblastoma tumor samples (AID 1345199); conditions: GBM patient neurospheres viability, ATP luminescence, 48 h; note: nearly all actives have a fitted effect of over 40% in size
In short: (§1)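 Four patient lines of CD133+ GBM neurospheres were screened at several concentrations; hits were retested in those lines plus three slower-growing GBM lines, using 48-hour treatment and ATP-based viability.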

[2] = tested on: astro; test: as above; conditions: viability, ATP luminescence, 48 h; series mostly up to 45.9 µM
In short: as §1

[3] = at 45.9 µM (top of the series), tumour line B
[4] = at 45.9 µM (top of the series), tumour line D
[5] = at 46 µM (top of the series), tumour line A
[6] = at 46.1 µM (top of the series), tumour line C
% is set by controls: 0 for no effect and ±100 for the full control effect.

CS(=O)(=O)NC(=O)CCC/C=C\C[C@H]1C(=O)C[C@@H](O)[C@@H]1/C=C/[C@H](O)COc1ccccc1
inactive: activity, negative = cell killing [1, 3] -2.71% | activity, negative = cell killing [1, 4] -15.8% | activity, negative = cell killing [1, 5] -29.7% | activity, negative = cell killing [1, 6] 0.501% | Potency [2]

O=C(CO)[C@@H](O)[C@H](O)[C@H](O)CO
inactive: activity, negative = cell killing [1, 3] -6.93% | activity, negative = cell killing [1, 4] 1.86% | activity, negative = cell killing [1, 5] -24.2% | activity, negative = cell killing [1, 6] 19% | Potency [2]

O=C[C@H](O)[C@@H](O)[C@H](O[C@H]1O[C@H](CO)[C@@H](O[C@H]2O[C@H](CO)[C@@H](O)[C@H](O)[C@H]2O)[C@H](O)[C@H]1O)[C@H](O)CO
inactive: activity, negative = cell killing [1, 3] -5.93% | activity, negative = cell killing [1, 4] -7.07% | activity, negative = cell killing [1, 5] -21.5% | activity, negative = cell killing [1, 6] 5.59% | Potency [2]
